# Reference: PubChem BioAssay (Tox21)
# Where “and” joins values, the source holds several entries; their conditions need not be identical. Equal entries are not always repeated. A number with no mark means an inactive call. Inconclusive results are not listed. A call without a number means that no potency is given here. Calls of active or inactive are those of the source. The call rests on the fitted dose curve.
# How the values were obtained:
# [1] = biological target: Acetylcholinesterase (Homo sapiens) (UniProt P22303); test: Acetylcholinesterase (AChE) small molecule antagonists: colormetric cell-based qHTS assay (AID 1347395); further: nearly all actives have a fitted effect of over 30% in size
# Sequence of Acetylcholinesterase (Homo sapiens) (P22303 whole entry, looked up): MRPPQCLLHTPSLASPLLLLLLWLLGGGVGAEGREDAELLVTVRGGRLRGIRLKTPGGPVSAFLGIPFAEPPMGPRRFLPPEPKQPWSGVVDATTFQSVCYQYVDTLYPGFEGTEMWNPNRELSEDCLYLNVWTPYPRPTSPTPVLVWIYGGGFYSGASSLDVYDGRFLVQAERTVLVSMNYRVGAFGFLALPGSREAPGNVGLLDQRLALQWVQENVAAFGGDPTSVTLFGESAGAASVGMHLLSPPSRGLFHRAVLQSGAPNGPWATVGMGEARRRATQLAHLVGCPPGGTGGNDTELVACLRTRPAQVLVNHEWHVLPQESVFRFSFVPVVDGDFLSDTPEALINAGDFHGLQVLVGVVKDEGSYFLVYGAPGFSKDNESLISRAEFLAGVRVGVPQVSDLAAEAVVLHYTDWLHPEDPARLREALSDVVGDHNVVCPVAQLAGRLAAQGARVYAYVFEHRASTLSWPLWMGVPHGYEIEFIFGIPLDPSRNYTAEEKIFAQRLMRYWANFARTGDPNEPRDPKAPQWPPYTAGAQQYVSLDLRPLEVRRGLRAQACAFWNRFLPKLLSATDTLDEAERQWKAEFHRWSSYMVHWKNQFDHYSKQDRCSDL
# Procedure, shortened: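 Neuroblastoma line SH-SY5Y supplied the enzyme; cells were preincubated with compound for 30 min at 37 C and 5% CO2. Acetylthiocholine with DTNB was then added for 90 min at 37 C, and thiocholine was measured by colour.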
# [2] = biological target: Acetylcholinesterase (Homo sapiens) (UniProt P22303); test: Acetylcholinesterase (AChE) small molecule antagonists: enzyme-based qHTS assay (AID 1347397); conditions: Potency: AChE enzyme activity inhibition; outcome: AChE enzyme activity inhibition; further: nearly all actives have a fitted effect of over 55% in size; further: potency means the concentration at half of the fitted maximal effect
# Procedure, shortened: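 Recombinant human AChE, dispensed at 50 mU/mL, was preincubated with Tox21 10K compounds or DMSO vehicle for 30 min at room temperature. DTNB plus acetylthiocholine was then added, and thiocholine was measured colorimetrically after a further 10 min.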
# [3] = biological target: Acetylcholinesterase (Homo sapiens) (UniProt P22303); test: Acetylcholinesterase (AChE) small molecule antagonists: fluorescence cell-based qHTS assay (AID 1347398); conditions: Potency: AChE activity; outcome: AChE activity; further: nearly all actives have a fitted effect of over 50% in size
# Procedure, shortened: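 Human SH-SY5Y cells were plated overnight at 37 C, exposed to compound for 30 min at 37 C, 5% CO2, then given acetylthiocholine plus Thiolite Green for 40 min at room temperature; thiocholine fluorescence (Ex/Em 490/520 nm) reports endogenous AChE activity.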
# [4] = biological target: Acetylcholinesterase (Homo sapiens) (UniProt P22303); test: Acetylcholinesterase (AChE) small molecule antagonists: enzyme-based qHTS assay with human liver microsomes (AID 1347399); conditions: Potency: qHTS inhibition; outcome: qHTS inhibition; further: nearly all actives have a fitted effect of over 60% in size
# Procedure, shortened: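 Recombinant human AChE (50 mU/mL in the enzyme mix) and human liver microsomes (0.25 mg/mL final) were preincubated with compound and NADPH (0.25 mg/mL final) for 30 min at 37 C. Acetylthiocholine/DTNB was then added; thiocholine was read colorimetrically after 10 min at room temperature.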
SMILES,Potency [1],Potency [2],Potency [3],Potency [4],outcome [1],outcome [2],outcome [3],outcome [4]
C=C(C)C(=O)OCCOCCOCCOCCOC(=O)C(=C)C,inactive,inactive,inactive,inactive,–,–,–,–
CCCc1c(OCCCOc2ccc(OCC(=O)O)cc2)ccc(C(C)=O)c1O,inactive,inactive,inactive,inactive,–,–,–,–
NC[C@H](O)c1ccc(O)c(O)c1,inactive,inactive,inactive,inactive,–,–,–,–
ClC/C=C/CCl,inactive,inactive,inactive,inactive,–,–,–,–
C=CCCCCCCCCOC(C)=O,inactive,inactive,inactive,inactive,–,–,–,–
NC(=O)c1ccccc1Cl,inactive,inactive,inactive,inactive,–,–,–,–
ClCCl,inactive,inactive,inactive,inactive,–,–,–,–
Cc1ccc(C)o1,inactive,inactive,inactive,inactive,–,–,–,–
O=[N+]([O-])c1ccc(CCO)cc1,inactive,inactive,inactive,inactive,–,–,–,–
CC(C)N=C(N)/N=C(\N)Nc1ccc(Cl)cc1,inactive,inactive,inactive,inactive,–,–,–,–
C=CCOC(=O)/C=C\C(=O)OCC=C,inactive,inactive,inactive,inactive,–,–,–,–
Cc1cc(Cc2ccc(N)c(C)c2)ccc1N,inactive,inactive,inactive,inactive,–,–,–,–
Cc1cccc(C)c1OCC(=O)N[C@@H](Cc1ccccc1)[C@@H](O)C[C@H](Cc1ccccc1)NC(=O)[C@H](C(C)C)N1CCCNC1=O,inactive,inactive,inactive,inactive,–,–,–,–
CCCC(C)c1ccccc1O (stereo not given),inactive,inactive,inactive,inactive,–,–,–,–
COc1ccc(O)cc1,inactive,inactive,inactive,inactive,–,–,–,–
O=[N+]([O-])c1cc(N(CCO)CCO)ccc1NCCO,inactive,inactive,inactive,inactive,–,–,–,–
C=CCOC(=O)CCC1CCCCC1,inactive,inactive,inactive,inactive,–,–,–,–
C=CC(=O)OCCCCCC,inactive,inactive,inactive,inactive,–,–,–,–
CC(=O)Nc1ccc(N=Nc2cc(C)ccc2O)cc1,inactive,22.4 µM (active),inactive,inactive,–,–,–,–
Oc1cc(O)c2c(c1)O[C@H](c1ccc(O)c(O)c1)[C@H](O)C2,inactive,inactive,inactive,inactive,–,–,–,–

SMILES,Potency [1],Potency [2],Potency [3],Potency [4],outcome [1],outcome [2],outcome [3],outcome [4]
CCCCCOC(=O)COc1cc(N2C(=O)C3=C(CCCC3)C2=O)c(F)cc1Cl,inactive,inactive,inactive,inactive,–,–,–,–
CNC[C@H](O)[C@@H](O)[C@H](O)[C@H](O)CO,inactive,inactive,inactive,inactive,–,–,–,–
CCCCSCCCC,inactive,inactive,inactive,inactive,–,–,–,–
c1ccc2ncccc2c1,inactive,inactive,inactive,inactive,–,–,–,–
CC(C)c1cccc(C(C)C)c1N,inactive,inactive,inactive,inactive,–,–,–,–
CCOCCOCC,inactive,inactive,inactive,inactive,–,–,–,–
CCC(C)(C)CC,inactive,inactive,inactive,inactive,–,–,–,–
CCCCOCCOCCO,inactive,inactive,inactive,inactive,–,–,–,–
NC1CCCCC1,inactive,inactive,inactive,inactive,–,–,–,–
C=CCCCCCCCCC(=O)OCC,inactive,inactive,inactive,inactive,–,–,–,–
O=C(Cn1ccnc1[N+](=O)[O-])NCc1ccccc1,inactive,inactive,inactive,inactive,–,–,–,–
OCCCCCCCCCCCCBr,inactive,inactive,inactive,inactive,–,–,–,–
O=C(c1ccccc1)C1(O)CCCCC1,inactive,inactive,inactive,inactive,–,–,–,–
Cc1occc1S,inactive,inactive,inactive,inactive,–,–,–,–
OC[C@H]1O[C@@H](O[C@H]2[C@H](O)[C@@H](O)[C@H](O)O[C@@H]2CO)[C@H](O)[C@@H](O)[C@H]1O,inactive,inactive,inactive,inactive,–,–,–,–
O=C(O)CCNC(=O)c1ccccc1,inactive,inactive,inactive,inactive,–,–,–,–
c1ccc2sc(SN3CCOCC3)nc2c1,inactive,inactive,inactive,inactive,–,–,–,–
CCCCCCCCCCC(CO)CCCCCCCC (stereo not given),inactive,inactive,inactive,inactive,–,–,–,–
C#C[C@]1(O)CC[C@H]2[C@@H]3[C@H](C)CC4=C(CCC(=O)C4)[C@H]3CC[C@@]21C,inactive,inactive,inactive,inactive,–,–,–,–
CCC(CO)(CO)CO,inactive,inactive,inactive,inactive,–,–,–,–

SMILES,Potency [1],Potency [2],Potency [3],Potency [4],outcome [1],outcome [2],outcome [3],outcome [4]
CC(=O)[C@@]1(O)CC[C@H]2[C@@H]3C[C@H](C)C4=CC(=O)C=C[C@]4(C)[C@@]3(F)[C@@H](O)C[C@@]21C,inactive,inactive,inactive,inactive,–,–,–,–
CCCCCCCCCCCCCO,inactive,inactive,inactive,inactive,–,–,–,–
COc1cc(C=O)ccc1O,inactive,inactive,inactive,inactive,–,–,–,–
Cc1nc2ccc(CN(C)c3ccc(C(=O)N[C@@H](CCC(=O)O)C(=O)O)s3)cc2c(=O)[nH]1,inactive,inactive,inactive,inactive,–,–,–,–
CC1=CC(=O)c2ccccc2C1=O,inactive,inactive,inactive,inactive,–,–,–,–
OCc1cccc(Oc2ccccc2)c1,inactive,inactive,inactive,inactive,–,–,–,–
CC(C)(C#N)Nc1nc(Cl)nc(NC2CC2)n1,inactive,inactive,inactive,inactive,–,–,–,–
Cc1ccc(-c2ccccc2C#N)cc1,inactive,inactive,inactive,inactive,–,–,–,–
c1ccc(Cc2ccccc2)cc1,inactive,inactive,inactive,inactive,–,–,–,–
CCOCCOCCO,inactive,inactive,inactive,inactive,–,–,–,–
CC(C)(C)c1cc(/C=C2\SC(=N)NC2=O)cc(C(C)(C)C)c1O,–,–,–,–,inactive,inactive,inactive,inactive
COc1nc(C)nc(N)n1,inactive,inactive,inactive,inactive,–,–,–,–
CCCc1nn(C)c2c(=O)[nH]c(-c3cc(S(=O)(=O)N4CCN(C)CC4)ccc3OCC)nc12,inactive,inactive,inactive,inactive,–,–,–,–
CCCCCC(C)O (stereo not given),inactive,inactive,inactive,inactive,–,–,–,–
CCCOC(=O)C(C)O (stereo not given),inactive,inactive,inactive,inactive,–,–,–,–
CCn1c2ccccc2c2ccccc21,inactive,inactive,inactive,inactive,–,–,–,–
CC(C)(c1cc(Br)c(O)c(Br)c1)c1cc(Br)c(O)c(Br)c1,inactive,39.8 µM (active) and 70.8 µM (active) and 67.2 µM (active),inactive,inactive,–,–,–,–
CCOC(=O)/C=C/c1ccccc1,inactive,inactive,inactive,inactive,–,–,–,–
CC(C)CCCCCCN,inactive,inactive,inactive,inactive,–,–,–,–
C[C@@H]1CCN(C(=O)[C@H](CCCN=C(N)N)NS(=O)(=O)c2cccc3c2NC[C@H](C)C3)[C@@H](C(=O)O)C1,inactive,inactive,inactive,inactive,–,–,–,–
